Source: PubChem
Sampled rows, rich in hits. Any-hit rate of the full collection: about 8.7%.
Sfp inh: inhibitors of Bacillus subtilis Sfp phosphopantetheinyl transferase | hit rate 3.5% among 310,000 | Biochemical Sfp PPTase activity, qHTS | AID 1490 | Q9F4F7 | Potency, µM, without a hit: largest response in the series, negative = inhibition, hits mostly inhibitors;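 also: the enzyme is Sfp with the accession as filed and its product quenches rhodamine fluorescence; 0% = enzyme reaction without inhibitor and -100% = no enzyme wells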
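Sfp 15 nM + cpd, 15 min RT; start w/ rhodamine-CoA 5 uM, BHQ-2-YbbR 12.5 uM (final); 50 mM Hepes pH 7.6, 10 mM MgCl2, 0.01% NP-40, 0.01% BSA; read 525/598 nm at 0 and 30 min.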
JMJD2A Tudor inh: blocks the human JMJD2A Tudor domain. AlphaScreen JMJD2A-Tudor / H3K4me3 peptide binding. hit rate 4.4% among 390,000. Potency, µM (titrated, usually from 114 µM), for inactives: at the top dose activity change, negative = inhibition, usual class: inhibitors; also: % is scaled to controls: 0 for no effect and ±100 for the full control effect; nearly all actives have a fitted effect of over 50% in size
BAZ2B inh: blocks human BAZ2B; Q9UIF8; AlphaScreen BAZ2B-H3K14Ac peptide displacement; Potency, µM (doses to about 114 µM), without a hit: at the top dose activity change, negative = inhibition, most hits filed as inhibitors; hit rate 4.4% among 360,000; AID 504333; also: % is scaled to controls: 0 for no effect and ±100 for the full control effect; nearly all actives have a fitted effect of over 60% in size
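BAZ2B (50 nM) with biotin-H3(5-23)K14Ac peptide (50 nM) in PBS pH 7.4, 0.01% Tween-20, preformed 30 min, then compound 30 min at room temperature; top concentration 110uM. AlphaScreen streptavidin donor/nickel chelate acceptor beads (10 ug/mL final), 20 min dark, signal read.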
G9a block: inhibitors of human histone lysine methyltransferase G9a. G9a H3K9 monomethylation, AlphaScreen, 2 h. Potency, µM (series often up to 102 µM), inactives show top-dose activity, negative = inhibition, actives largely listed as inhibitors. hit rate 8.8% among 350,000; also: % is scaled to controls: 0 for no effect and ±100 for the full control effect; nearly all actives have a fitted effect of over 75% in size
Target sequence (Q96KQ7 913-1193 limits assumed): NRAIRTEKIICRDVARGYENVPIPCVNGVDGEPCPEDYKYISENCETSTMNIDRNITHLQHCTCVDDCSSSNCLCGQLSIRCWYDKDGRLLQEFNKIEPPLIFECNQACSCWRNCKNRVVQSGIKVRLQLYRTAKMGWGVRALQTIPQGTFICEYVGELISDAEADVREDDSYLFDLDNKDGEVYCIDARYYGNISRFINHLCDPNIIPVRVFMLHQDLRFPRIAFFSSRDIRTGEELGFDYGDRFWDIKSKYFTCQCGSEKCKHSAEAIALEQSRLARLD
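Quantitative HTS format: methyltransferase activity on a biotin-tagged H3K9 peptide is measured by AlphaScreen, using a rabbit anti-monomethyl-H3K9 antibody with streptavidin donor and anti-IgG acceptor beads. Final levels are 20 nM enzyme, 500 nM peptide, 20 uM SAM; 2 h RT.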
HP1b binding inh: HP1-beta chromodomain-methylated histone interaction inhibition | Potency, µM (doses to about 114 µM), for inactives: at the highest dose activity change, negative = inhibition, hits mostly inhibitors | AlphaScreen HP1-beta / biotin-H3K9me3 peptide binding | AID 540317 | hit rate 0.56% among 390,000; also: nearly all actives have a fitted effect of over 70% in size
Target sequence (P83916 whole entry, looked up): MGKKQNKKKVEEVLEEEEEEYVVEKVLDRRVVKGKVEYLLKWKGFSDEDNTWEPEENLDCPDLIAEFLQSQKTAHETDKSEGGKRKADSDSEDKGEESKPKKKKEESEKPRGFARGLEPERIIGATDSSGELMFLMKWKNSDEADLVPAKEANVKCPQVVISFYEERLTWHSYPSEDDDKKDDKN
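AlphaScreen: HP1-beta (50 nM) preformed 30 min with biotin-H3(1-18)K9me3 peptide (50 nM) in PBS pH 7.4, 0.01% Tween-20. Compound added for 30 min at RT, then streptavidin donor/nickel chelate acceptor beads (10 ug/mL) for 30 min.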
ALOX12 inh: blocks human arachidonate 12S-lipoxygenase; hit rate 1.1% among 580,000; Potency, µM (top dose mostly 108 µM), without a hit: at the top dose activity change, negative = inhibition, actives largely listed as inhibitors; purified 12hLO, xylenol orange hydroperoxide absorbance; AID 1671190; also: % is scaled to controls: 0 for no effect and ±100 for the full control effect
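Purified human 12hLO (150 nM final) in 25 mM Hepes, 0.01% Triton X-100, pH 7.0 was preincubated 15 min at room temperature with compound. Then 40 uM arachidonic acid was added, 30 min. Hydroperoxide was read by Fe-XO absorbance ratio 573/405 nm.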
Active calls of the source: *; ? = inconclusive; . = not tested or not shown; ! = not confirmed by another sample; [ ] = another dose, or the depositor's remark. Calls follow the shape of the dose curve; as a rule, active = well fitted curve in the direction sought with a large enough effect; inconclusive = small, poorly fitted or top-dose-only effect, or another doubt; inactive = no such curve, though single readings can be large; an effect the other way counts as inactive or inconclusive. Potency is read from the fitted curve at half-maximal effect.

SMILES | Sfp inh | JMJD2A Tudor inh | BAZ2B inh | G9a block | HP1b binding inh | ALOX12 inh
Cc1ccc(CC(=O)Nc2ccc(C(=O)N3CCCCC3)cc2)cc1 | -2% | 1% | -15% | . | 9%[57 µM] | -11%
CCCCNS(=O)(=O)c1ccc2nc(SCC(N)=O)[nH]c2c1 | 25% | -15% | -11% | -2% | 7%[57 µM] | 0%
COc1ccc(NS(=O)(=O)c2cc3c(cc2C)N(C)CCO3)c(OC)c1 | -8% | ? | 50µM* | ? | -10% | 15%
CN(Cc1ccco1)c1ncnc2ccc(-c3ccccc3Cl)cc12 | ? | ? | -30% | -36%[12.7 µM] | 21% | 28µM*!
Cc1ccc(-c2noc([C@@H]3C[C@H](NS(=O)(=O)c4ccc(F)cc4)CN3C)n2)cc1 | . | . | . | . | . | 1%[176 µM]
NC1CCCN(Cc2ccccc2F)C1 (stereo not drawn) | . | . | . | . | . | 30%
CNC(=O)[C@@H]1CN(C(=O)c2ccoc2)C[C@H]1COC | . | . | . | . | . | -8%
Cn1ccnc1C(NC(=O)Cc1n[nH]c(=O)c2ccccc12)c1ccccc1 (stereo not drawn) | . | . | . | . | . | 25%
CC1CCc2c(sc3[nH]c(=S)n(C)c(=O)c23)C1 (stereo not drawn) | 79µM* | ? | 5% | 3.5µM* | ? | -27%
COCC(=O)Nc1nc2n(n1)C(c1ccc(Cl)cc1)CC(c1ccc(OC)cc1)N2 (stereo not drawn) | -27% | ? | ? | 79µM* | 53% | 292%
O=C(CSc1ncc(-c2ccc(F)cc2)o1)NC(=O)c1ccccc1 | . | . | . | . | . | -40%
COc1ccc(Cl)cc1C(=O)N1C[C@@H](CO)[C@H](c2ccccn2)C1 | . | . | . | . | . | 38%
O=C(NC1CCCCCC1)C(=S)N1CCOCC1 | 16µM* | 79µM* | ? | ? | ? | ?
COc1ccc(S(=O)(=O)N2CCC(c3nnc(-c4ccccc4C)o3)CC2)c(OC)c1 | . | -13% | -19% | 8.9µM* | 33% | 6%
Cc1ccc(-c2csc3ncn(CC#N)c(=O)c23)cc1 | -17% | -26% | 9% | . | 35% | -14%
C=CCn1c(-c2cccc(Cl)c2)n[nH]c1=S | 9% | 10µM* | 5% | 2.8µM* | 6% | ?
CC(C)c1nnnn1[C@H]1CO[C@H]2[C@@H]1OC[C@H]2OC(=O)Nc1ccc(Oc2ccccc2)cc1 | . | . | . | . | . | -12%
CCN1c2ccccc2NC2C1C(C(C)=O)C(=O)N2c1ccc(Cl)cc1 (stereo not drawn) | -7% | ? | ? | 45µM* | -11% | ?
O=[N+]([O-])c1ccc(-c2nnc3cccc(Cl)n23)cc1 | 10% | 56µM* | ? | 35µM* | 22% | 0%
O=C1N=c2ccc(Br)cc2=C1c1sc(=S)n(NS(=O)(=O)c2ccccc2)c1O | ? | 50µM* | 20µM* | 16µM* | ? | 35µM*
O=C(NC(NC(=S)Nc1ccccc1Cl)C(Cl)(Cl)Cl)c1cccc(Cl)c1 (stereo not drawn) | 10% | -26% | -29% | -22% | -24% | ?
OC(C#CCCN1CCCCC1)(c1ccccc1)C1CCCCC1 (stereo not drawn) | 21% | -6% | 1% | 7% | 4% | 162%
CCCCc1cc(=O)oc2cc(OCC(=O)c3ccc(OC)cc3)ccc12 | . | . | . | . | . | 4%
Cc1c(Cl)c(C(=O)N[C@H]2[C@@H]3CCO[C@@H]3[C@@H]2C2CCCC2)nn1C | . | . | . | . | . | 21%
CCOCCCNC(=O)CCSc1ccccc1 | . | . | . | . | . | -9%
SMILES | Sfp inh | JMJD2A Tudor inh | BAZ2B inh | G9a block | HP1b binding inh | ALOX12 inh
COc1ccc(Nc2cc(C(=O)NCCCN(C)C3CCCCC3)c3ccccc3n2)c(OC)c1 | . | 20µM* | . | ? | ? | -19%
CCN1CCN(C/C(C)=C/c2ccccc2)CC1 | -5% | 2% | -6% | -25% | 23% | ?
Cc1nc(-c2ccc(CNC(=O)c3cnccn3)s2)cs1 | . | . | . | . | . | -40%
O=[N+]([O-])c1ccccc1S(=O)(=O)NCc1ccco1 | 13% | -22% | -23% | -13% | 24% | -20%
Cc1cccc(Nc2nnc(-c3ccc(C)c(S(=O)(=O)N4CCN(C)CC4)c3)c3ccccc23)c1 | . | -33% | ? | 18µM* | 3% | -11%
Cc1ccc(-c2noc(-c3ccccc3C(=O)NCc3ccco3)n2)cc1 | 5% | -8% | -15% | 6% | 18% | ?
O=[N+]([O-])c1cc(-c2cnc3ccccc3n2)ccc1Oc1ccc(Cl)cc1 | -13% | -33% | ? | 14µM* | 10% | -15%
CC1Cc2ccccc2N1C(=O)COC(=O)c1ccco1 (stereo not drawn) | . | . | . | . | . | -8%
CC1(C)CC(=O)C(C(c2ccc(Br)cc2)C2C(=O)CC(C)(C)CC2=O)C(=O)C1 | 3% | -25% | 4% | 45µM* | 41% | -5%
COC(=O)c1[nH]c2ccccc2c1NC(=O)CN1CCCC(C)C1 (stereo not drawn) | . | . | . | . | . | 2%
Cc1ccc(C=NNC(=O)c2cc(-c3cccnc3)nc3ccccc23)o1 | . | -35% | . | . | -4% | 10µM*
COc1ccc(CN2C(=O)c3cccnc3C2=O)cc1S(=O)(=O)N1CCCCC1 | 10% | -15% | ? | -29% | 9%[57 µM] | -5%
Cc1cc(-c2csc(NC(=O)c3ccc(C#N)cc3)n2)c(C)n1Cc1ccccc1 | 14% | -26% | 8% | 45µM* | 29% | -8%
CNC(=O)C(CCSC)NC(=O)c1ccc2ccccc2n1 (stereo not drawn) | . | . | . | . | . | 1%
O/N=C1/CCCCC1c1ccccn1 (stereo not drawn) | -24% | 32µM* | 50µM* | ? | 23% | 0%
CCN(Cc1cccc(F)c1)C(=O)Cn1cnc2c1c(=O)n(C)c(=O)n2C | . | . | . | . | . | 26%
CCc1ccc(Nc2cc(C)nc3ncnn23)cc1 | -3% | -10% | 1% | . | 25% | -1%
COc1ccc(OC)c(C2C3=C(N=C4SCC(=O)N42)c2ccccc2CC3)c1 (stereo not drawn) | ? | ? | 50µM* | ? | 11% | 461%
COCCNC(=O)[C@@H]1C[C@H](Oc2ccccc2)CN1S(=O)(=O)Cc1ccccc1F | . | . | . | . | . | 18%
COc1cc(C(=O)N2CCN(c3nccs3)CC2)cc(Cl)c1OC | . | . | . | . | . | 5%
Cc1ccc(-c2nc3cnccn3c2Nc2ccc3c(c2)OCCO3)o1 | 35µM* | ? | ? | 10µM* | -27% | -16%
